The text below walks through data of PubChem BioAssay (NCATS).

Inconclusive results are not listed. Unmarked numbers belong to inactive results. Activity calls are given as the source filed them. Calls come from the whole dose curve; as a rule, active = well fitted cell-killing curve with a large enough effect; inconclusive = small, poorly fitted or top-dose-only effect; inactive = flat fitted curve, though single readings scatter.
% is set by controls: 0 for no effect and ±100 for the full control effect.

This assay is described as follows: qHTS assay to identify small molecule inhibitors of chordoma cells - UCH-2 (AID 1259356). The conditions noted are these: UCH-2 chordoma viability, CellTiter-Glo ATP luminescence, 48 h; series mostly up to 46.1 µM; activity change, negative = inhibition: at the top concentration.
As to `C#C[C@]1(O)CC[C@H]2[C@@H]3CCC4=CC(=O)CCC4=C3C=C[C@@]21CC`, the “activity change, negative = inhibition” value is 0.246%.
For the molecule `CN1C(=O)CN=C(c2ccccc2)c2cc([N+](=O)[O-])ccc21`, the “activity change, negative = inhibition” value is -2.3%.
In the case of `CC(C)C(Br)C(=O)NC(N)=O` (centres undefined), the “activity change, negative = inhibition” value is 1.91%.
`CCCCCCCCC(=O)NCc1ccc(O)c(OC)c1`: the “activity change, negative = inhibition” value was -12.4%.
On the same count and under the same terms, with `COP(=O)(OC)OC=C(Cl)Cl` the figure was -27.7%.
For `OC(O)C(Cl)(Cl)Cl`, the “activity change, negative = inhibition” value is -2.33%.
Same read-out and setting: with `CC(C)[N+](C)(CCC(C(N)=O)(c1ccccc1)c1ccccc1)C(C)C` the figure was 1.59% [at 20.6 µM]; with `C[N+](C)(C)CCOC(=O)C(O)(c1ccccc1)c1ccccc1`, 0.325%; with `CC1=C2[C@H]3OC(=O)[C@@H](C)[C@@H]3CC[C@@]2(C)C=CC1=O`, 3.58%.
The same measure, in the same setting: then `c1ccc2nc(N3CCNCC3)ccc2c1`, with 14.4%; and `CCN(Cc1ccc(Cl)nc1)/C(=C/[N+](=O)[O-])NC`, with 1.59%; and `Cc1ncc2n1-c1ccc(Cl)cc1C(c1ccccc1F)=NC2`, with -2.32%.
As to `CN(C)C(=O)Oc1cc(OC(=O)N(C)C)cc(C(O)CNC(C)(C)C)c1` (centres undefined), the “activity change, negative = inhibition” value is 10.6% [at 20.6 µM].
Same read-out and setting: with `CC[n+]1c(-c2ccccc2)c2cc(N)ccc2c2ccc(N)cc21` the figure was -0.0725%; with `Cc1ccc(N=CN(C)C=Nc2ccc(C)cc2C)c(C)c1`, 0.583%; with `C=CCN1CC[C@]23CCCC[C@H]2[C@H]1Cc1ccc(O)cc13`, 21.5%.
For the molecule `Cc1c(Cl)c(=O)oc2cc(OP(=O)(OCCCl)OCCCl)ccc12`, the “activity change, negative = inhibition” value is 7.76%.
With `COc1cc(N)c(Cl)cc1C(=O)NC1CN2CCC1CC2` (centres undefined), the “activity change, negative = inhibition” value is 0.34%.
Still for that read-out and setting: then `O=C1NCN(c2ccccc2)C12CCN(CCCOc1ccc(F)cc1)CC2`, with -21.8%; and `C[C@]12Cc3nonc3C[C@@H]1CC[C@@H]1[C@@H]2CC[C@@]2(C)[C@H]1CC[C@]2(C)O`, with 8.09%; and `CN1C[C@@H](NS(=O)(=O)N(C)C)C[C@@H]2c3cccc4c3c(cn4C)C[C@H]21`, with 3.52%.
On to `CCC1(c2cccc(O)c2)CCCCN(C)C1` (centres undefined), for which the “activity change, negative = inhibition” value is 3.76% [at 20.6 µM].
For `CCN(CC)C(C)C(=O)c1ccccc1` (centres undefined), the “activity change, negative = inhibition” value is -2.01%.
On to `C[C@]12C=CC(=O)C=C1CC[C@@H]1[C@@H]2CC[C@@]2(C)[C@H]1CC[C@]2(C)O`, for which the “activity change, negative = inhibition” value was 8.1%.
On the same count and under the same terms, with `CN(C)C(=S)SSC(=S)N(C)C` the figure was 7.42%; with `CCCC(C)C1(CC)C(=O)N=C(S)NC1=O` (centres undefined), 3.92%.
Still for that read-out and setting: with `COP(=O)(OC)C(O)C(Cl)(Cl)Cl` (centres undefined) the figure was 2.81%; with `Oc1c(Br)cc(Br)cc1Br`, -2.14%.
Turning to `Clc1ccc(CO/N=C(\Cn2ccnc2)c2ccc(Cl)cc2Cl)c(Cl)c1`, the “activity change, negative = inhibition” value was 16.9%.
Consider `CC[C@]1(O)CC[C@H]2[C@@H]3CCC4=CCCC[C@@H]4[C@H]3CC[C@@]21C`, for which the “activity change, negative = inhibition” value was -15.6%.
In the case of `CCCCCCCCCCCC[N+](C)(C)CCOc1ccccc1`, the “activity change, negative = inhibition” value was 2.59%.
Consider `C[N+]1(C)[C@@H]2CC[C@H]1CC(OC(=O)C(CO)c1ccccc1)C2` (some centres undefined), for which the Potency entry was “inactive”.
With `CCC1(c2ccccc2)CCC(=O)NC1=O` (centres undefined), the “activity change, negative = inhibition” value was 6.77%.
In the case of `C[C@@H]1CN(C2CCC(C#N)(c3ccc(F)cc3)CC2)CC[C@]1(C(=O)O)c1ccccc1` (some centres undefined), the “activity change, negative = inhibition” value was 0.726% [at 20.6 µM].
As for `Clc1ccc(C(OCCN2CCCCC2)c2ccccc2)cc1` (centres undefined), the “activity change, negative = inhibition” value is 4.62% [at 20.6 µM].
On the same count and under the same terms, with `CN1[C@@H]2CC[C@H]1CC(OC(=O)c1cc(Cl)cc(Cl)c1)C2` (some centres undefined) the figure was -14.7%; with `NC(=O)CN1CCCC1=O`, 12.6% [at 20.6 µM].
`C[C@]12CC[C@H](O)CC1=CC[C@@H]1[C@@H]2CC[C@]2(C)C(=O)CC[C@@H]12`: the “activity change, negative = inhibition” value is -14.5%.
`C[C@H](N)[C@H](O)c1ccc(O)c(O)c1`: the “activity change, negative = inhibition” value is -0.245%.
